HP1b chromo inh = HTS for Inhibitors of HP1-beta Chromodomain Interactions with Methylated Histone Tails; Chromobox protein homolog 1 (Homo sapiens), P83916; AlphaScreen HP1-beta / biotin-H3K9me3 peptide binding; Potency, µM (highest dose often 114 µM), for inactives: at the top dose activity change, negative = inhibition, most hits filed as inhibitors; hit rate 0.56% among 390,000; AID 540317, 2011; note: nearly all actives have a fitted effect of over 70% in size
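AlphaScreen: HP1-beta (50 nM) preformed 30 min with biotin-H3(1-18)K9me3 peptide (50 nM) in PBS pH 7.4, 0.01% Tween-20. Compound added for 30 min at RT, then streptavidin donor/nickel chelate acceptor beads (10 ug/mL) for 30 min.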
JMJD2A Tudor inh = qHTS Assay for Inhibitors of JMJD2A-Tudor Domain | Lysine-specific demethylase 4A (Homo sapiens), O75164 | AlphaScreen JMJD2A-Tudor / H3K4me3 peptide binding | Potency, µM (series often up to 114 µM), inactives show at the top dose activity change, negative = inhibition, most hits filed as inhibitors | hit rate 4.4% among 390,000 | AID 504339, 2011; note: % is set by controls: 0 for no effect and ±100 for the full control effect; nearly all actives have a fitted effect of over 50% in size
L3MBTL1 block = qHTS Assay for the Inhibitors of L3MBTL1 | AlphaScreen L3MBTL1–H3K9me1 peptide binding | Potency, µM (doses to about 57.1 µM), for inactives: at the highest dose activity, negative = inhibition, hits mostly inhibitors | hit rate 0.66% among 230,000 | AID 485360, 2010; note: % is set by controls: 0 for no effect and ±100 for the full control effect; nearly all actives have a fitted effect of over 60% in size
Target sequence (Q9Y468 whole entry, looked up): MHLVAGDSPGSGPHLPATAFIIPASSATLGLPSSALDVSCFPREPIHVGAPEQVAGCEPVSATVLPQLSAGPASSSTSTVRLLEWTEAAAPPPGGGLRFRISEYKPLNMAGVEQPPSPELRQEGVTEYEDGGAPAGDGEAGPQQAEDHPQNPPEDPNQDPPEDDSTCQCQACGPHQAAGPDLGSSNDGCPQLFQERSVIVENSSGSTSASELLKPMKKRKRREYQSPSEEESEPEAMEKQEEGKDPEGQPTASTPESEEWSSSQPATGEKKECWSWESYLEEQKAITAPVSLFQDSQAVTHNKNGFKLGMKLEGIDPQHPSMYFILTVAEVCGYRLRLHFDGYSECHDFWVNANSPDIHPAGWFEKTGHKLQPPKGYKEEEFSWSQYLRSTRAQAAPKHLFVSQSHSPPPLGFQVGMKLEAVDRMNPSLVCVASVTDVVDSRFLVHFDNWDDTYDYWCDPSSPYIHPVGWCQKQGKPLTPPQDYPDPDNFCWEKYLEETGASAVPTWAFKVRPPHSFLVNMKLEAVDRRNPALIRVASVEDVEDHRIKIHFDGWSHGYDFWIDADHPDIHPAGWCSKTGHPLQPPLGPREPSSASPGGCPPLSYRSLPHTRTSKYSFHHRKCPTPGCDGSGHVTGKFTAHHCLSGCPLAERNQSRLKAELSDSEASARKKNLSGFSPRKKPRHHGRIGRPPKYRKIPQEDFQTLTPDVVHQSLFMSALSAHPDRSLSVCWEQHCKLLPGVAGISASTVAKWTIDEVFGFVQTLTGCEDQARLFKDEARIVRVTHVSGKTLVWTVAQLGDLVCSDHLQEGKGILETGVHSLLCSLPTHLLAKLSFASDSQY
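AlphaScreen proximity signal between nickel-chelate acceptor and streptavidin donor beads (final 10 ug/mL) reports binding of 50 nM L3MBTL1 to 75 nM biotin-H3 K9me1 peptide; complex incubated with compounds 30 min at room temperature; cefsulodin titration as control.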
BAZ2B block = qHTS Assay for Inhibitors of BAZ2B; Bromodomain adjacent to zinc finger domain protein 2B (Homo sapiens), Q9UIF8; AlphaScreen BAZ2B-H3K14Ac peptide displacement; Potency, µM (series often up to 114 µM), without a hit: at the top dose activity change, negative = inhibition, most hits filed as inhibitors; hit rate 4.4% among 360,000; AID 504333, 2011; note: % is set by controls: 0 for no effect and ±100 for the full control effect; nearly all actives have a fitted effect of over 60% in size
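BAZ2B 50 nM plus b-H3(5-23)K14Ac 50 nM, PBS pH 7.4/0.01% Tween-20, 30 min RT; compound added (max 110 uM), 30 min RT; streptavidin donor/Ni-chelate acceptor beads 10 ug/mL final, 20 min dark; AlphaScreen read.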
G9a block = qHTS Assay for Inhibitors of Histone Lysine Methyltransferase G9a; Histone-lysine N-methyltransferase EHMT2 (Homo sapiens), Q96KQ7; G9a H3K9 monomethylation, AlphaScreen, 2 h; Potency, µM (titrated, usually from 102 µM), inactives show top-dose activity, negative = inhibition, most hits filed as inhibitors; hit rate 8.8% among 350,000; AID 504332, 2011; note: % is set by controls: 0 for no effect and ±100 for the full control effect; nearly all actives have a fitted effect of over 75% in size
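AlphaScreen read-out: biotin-H3K9 peptide (500 nM) methylation by 20 nM enzyme with 20 uM SAM, 2 h at room temperature after 15 min compound preincubation; anti-monomethyl H3K9 antibody plus donor/acceptor beads, 10 min dark.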
Sfp inh = qHTS Assay for Inhibitors of Bacillus subtilis Sfp phosphopantetheinyl transferase (PPTase); 4'-phosphopantetheinyl transferase ffp (Bacillus subtilis), Q9F4F7; Biochemical Sfp PPTase activity, qHTS; Potency, µM, inactives show largest response in the series, negative = inhibition, usual class: inhibitors; hit rate 3.5% among 310,000; AID 1490, 2009;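 note: the enzyme is Sfp with the accession as filed and its product quenches rhodamine fluorescence; 0% = enzyme reaction without inhibitor and -100% = no enzyme wells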
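With Hepes-Na pH 7.6 buffer containing 10 mM MgCl2, Sfp (15 nM) modified BHQ-2-YbbR (12.5 uM) using rhodamine-CoA (5 uM). Two reads 30 minutes apart at 525/598 nm yielded each well's rate.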
* = called active by the depositor; ? = inconclusive; nt = no result given; ! = not confirmed by another sample; [ ] = remark or other dose. Compounds with a hit are over-represented: about 12% of the library has one in this group of screens. Calls come from the whole dose curve; as a rule, active = well fitted curve in the direction sought with a large enough effect; inconclusive = small, poorly fitted or top-dose-only effect, or another doubt; inactive = no such curve, though single readings can be large; an effect the other way counts as inactive or inconclusive. Potency is the fitted concentration of half-maximal effect.

SMILES	HP1b chromo inh	JMJD2A Tudor inh	L3MBTL1 block	BAZ2B block	G9a block	Sfp inh
COC(=O)C(C)Sc1nc2c([nH]c3ccccc32)c(=O)n1C (stereo not given)	16%	-17%	nt	3%	?	50µM*
COc1cccc(-c2csc(N3CCN(C(=O)C4CCCCC4)CC3)n2)c1	-26%	?	7%[11.4 µM]	?	14µM*	?
COc1ccc(-c2nnc3n2N=C(c2c(OC)cccc2OC)CS3)cc1OC	nt	-24%	nt	nt	nt	9%
Cc1cccc(N(C(=O)c2snc(C(N)=O)c2N)C(C(=O)NCc2ccccc2)c2ccncc2)c1 (stereo not given)	?	-22%	nt	6%	50µM*	15%
COc1ccccc1Nc1c2c(nc3ccc(NC(=O)c4ccc(N(C)C)cc4)cc13)CCCC2	-22%	16µM*	nt	4µM*	7.9µM*	nt
O=C(N/N=C/C=C/c1ccco1)/C(=C/c1ccccc1)NC(=O)c1ccccc1	-21%	79µM*	-11%	-4%	28µM*	45µM*
CCOc1ccc(NC(=S)N(CCN2CCOCC2)Cc2ccc3c(c2)CCCN3CC)cc1	?	35µM*	nt	11µM*	28µM*	0%
COc1ccccc1C1CC(=O)Oc2cc3c(cc21)OCO3 (stereo not given)	nt	nt	nt	nt	35µM*	-18%
CCCCOc1ccc(C(=O)NCc2nnnn2-c2ccc(C)c(C)c2)cc1	22%[57 µM]	-15%	nt	2%	4%[59 µM]	nt
Cc1ccc(-c2csc3ncn(CC#N)c(=O)c23)cc1	35%	-26%	-13%	9%	nt	-17%
O=C(NNC(=O)C1C2C=CC(C2)C1C(=O)O)c1ccccc1O (stereo not given)	37%	-17%	nt	50µM*	-8%	?
CCOC(=O)c1c(OCC)[nH]c2c1cc(O)c1ccccc12	?	50µM*	-6%	50µM*	?	?
Cc1cccc(C2=NN(c3ccccc3)[C@H](CO)[C@H]2C)c1	nt	nt	nt	nt	-36%	-29%
COc1ccc(N2C(=O)[C@@H]3[C@H](C2=O)[C@H]2C=CC=NN2[C@@H]3C(=O)Nc2ccc(Cl)cc2)cc1	-6%	?	-11%	-33%	7.1µM*	35µM*
N#Cc1c(N)oc(-c2ccco2)c1-c1ccco1	-7%	?	-19%	?	45µM*	32µM*
CN(Cc1ccccc1)C1=CC(=[N+]2CCCC2)CC(C)(C)C1	?	8.9µM*	nt	3%	?	-1%
O=C(NN1C(=O)C2C3C=CC(O3)C2C1=O)c1cccc(O)c1 (stereo not given)	43%	-13%	3%	-3%	7.9µM*	45µM*
O=S(=O)(CCN1CCN(C(c2ccccc2)c2ccccc2)CC1)C(F)(F)F	-10%	-16%	5%	nt	3.5µM*	6%
Cc1cc2c(s1)c1cnn(Cc3c(Cl)cccc3Br)c(=O)c1n2C	nt	-5%	nt	nt	nt	nt
COC(=O)c1ccc(CNC(=O)c2nc(Cn3nc(C)c(Br)c3C)no2)cc1	40%	-11%	nt	-20%	-3%[59 µM]	nt
CCNc1ccc(Br)cc(C(=O)/C=C/c2c(Cl)cccc2Cl)c1=O	?	89µM*	8.9µM*	25µM*	4µM*	16µM*
NC(=O)C1CCN(c2nc(-c3cccc(N)c3)cs2)CC1	19%	-18%	-6%	?	?	nt
CC1(C)C2CCC(C2)C1(C)NC(=O)CN1CCCC1 (stereo not given)	-35%	28µM*	-3%	?	5µM*	-18%
CCn1cnc2cc(NCc3ccc(OC)cc3)ccc21	2%	-35%	nt	?	8.9µM*	-7%
CCCCNC(=O)C1CCC(Cn2c(=O)c3sccc3n(Cc3ccccc3)c2=O)CC1 (stereo not given)	24%	-11%	nt	-10%	17%[59 µM]	nt
SMILES	HP1b chromo inh	JMJD2A Tudor inh	L3MBTL1 block	BAZ2B block	G9a block	Sfp inh
COc1cc(-c2csc(NC3CCCCC3)n2)cc(OC)c1OC	-14%	?	nt	?	25µM*	-11%
CCc1cc(C(c2ccc(OC)c(OC)c2)N2CCOCC2)c(NC(=O)c2ccccc2)s1 (stereo not given)	?	50µM*	-4%	35µM*	32µM*	5%
CCSc1nnc(NC(=O)CSc2nccn2-c2cc(C)cc(C)c2)s1	8%	-18%	-3%	?	?	2%
CC(C)N(C(=O)CSc1nnc(NC(=O)c2cccs2)s1)C(C)C	60%	-12%	4%	-3%	-12%[59 µM]	29%
N#C/C(=C/c1cc[nH]c1)C(N)=S	14%	-22%	nt	-33%	?	-10%
COc1cc(O)c(C(CCN2CCCC(C)C2)c2ccc(N(C)C)cc2)c(OC)c1 (stereo not given)	?	25µM*	nt	40µM*	?	-7%
CNc1ccnc(-c2ccccc2C(F)(F)F)n1	nt	nt	nt	nt	nt	15%
COc1cccc(NC(=O)c2oc3ccc(S(=O)(=O)N4CCOCC4)cc3c2C)c1	15%	-14%	nt	5%	-41%	3%
O=C1CCC(=O)c2oc3ccccc3c2N1	21%	-9%	-5%	-4%	9%	12%
Cc1ccsc1/C=N/NC(=O)CN1CCN(Cc2ccccc2)CC1	19%	-6%	0%	-5%	nt	7%
Cc1nc(CCNC(=O)CC2C(=O)NCCN2Cc2ccccc2)sc1C (stereo not given)	34%	-8%	nt	-10%	nt	-14%
CCCn1c(SCC(=O)NCc2ccco2)nnc1-c1ccncc1	15%	-12%	-6%	-15%	1%	12%
COc1ccc(/C=C/C(=O)N(CCC(N)=O)c2ccccc2)cc1S(=O)(=O)N1CCOCC1	53%	6%	6%	-2%	50µM*	nt
COc1ccc(OC)c(NC2c3ccccc3C(=O)N2c2cccnc2)c1 (stereo not given)	44%	-33%	-11%	-14%	50µM*	-30%
Cc1ccc(S(=O)(=O)N2CCN(CCOc3c(Cl)cccc3Cl)CC2)cc1C	46%	-5%	3%	-3%	13%[12.7 µM]	nt
Cc1nn(CC(=O)NCc2ccccc2Cl)c(=O)c2nn(-c3ccccc3)c(C)c12	80%	-6%	nt	1%	21%[59 µM]	nt
O=C(c1csnn1)N1CCC2(CCN(Cc3cc(C(F)(F)F)cc(C(F)(F)F)c3)CC2)CC1	nt	nt	nt	nt	1%[12.7 µM]	7%
CN(C)CCCN(C(=O)COc1ccc(Cl)cc1)c1nc2cc3c(cc2s1)OCCO3	-20%	?	2%	-35%	50µM*	nt
CN(C)CCNCCCOc1ccccc1-c1ccccc1	nt	nt	-8%	40µM*	8.9µM*	50µM*

High-throughput results: PubChem, National Center for Advancing Translational Sciences (NCATS)
